DRD3 agonist: agonists of human D3 dopamine receptor. D3R DiscoveRx beta-arrestin cells, luminescence, 90 min. max activation, %. hit rate 0.58% among 410,000. AID 652048; in the data active = max activation above about 30%; note: 0% is about no effect
Target sequence (P35462 whole entry, looked up): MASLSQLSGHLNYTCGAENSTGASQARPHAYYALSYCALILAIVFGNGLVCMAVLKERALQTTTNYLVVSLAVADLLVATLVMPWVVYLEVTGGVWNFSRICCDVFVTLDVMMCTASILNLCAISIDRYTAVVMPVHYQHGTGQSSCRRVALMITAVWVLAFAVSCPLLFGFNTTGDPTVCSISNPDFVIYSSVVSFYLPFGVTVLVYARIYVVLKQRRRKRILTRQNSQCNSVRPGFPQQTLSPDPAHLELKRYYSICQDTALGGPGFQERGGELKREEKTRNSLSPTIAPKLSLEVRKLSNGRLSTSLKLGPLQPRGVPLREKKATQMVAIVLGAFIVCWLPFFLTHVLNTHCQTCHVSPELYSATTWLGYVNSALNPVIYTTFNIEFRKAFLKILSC
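Agonist-mode cell screen: cells plated at 1500/well and incubated overnight at 37 °C, then exposed to library compounds for 90 min at 37 °C. Detection reagent was added for 30–60 min at room temperature, and luminescence was read.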
LDHA inh: LDHA (human) enzyme inhibition; hit rate 0.15% among 480,000; P00338; activity change, % (values are at about 110 or 230 µM); purified LDHA, NADH/diaphorase-resazurin fluorescence; hits give low values; in the data active = activity change below about -30%; inconclusive = mostly about -25% to -30%;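 note: plate controls were DMSO wells for no effect and wells without enzyme for full effect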
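Remaining NADH was detected by diaphorase (0.133 mg/mL) converting 37 µM resazurin to fluorescent resorufin, read at 0 and 20 minutes. The preceding 5-minute room-temperature reaction used 2 nM LDHA, 0.2 mM sodium pyruvate and 0.06 mM NADH at pH 7.4.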
DRD3 antagonist: antagonists of human D3 dopamine receptor | D3R cells, DiscoveRx beta-arrestin luminescence, antagonist mode; hits give low values | AID 652054 | P35462 | hit rate 2.5% among 360,000 | max response, negative = inhibition, %; in the data active = max response below about -50%; inconclusive = no clear call, values can overlap the other calls; note: % is set by controls: 0 for no effect and ±100 for the full control effect
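Cells expressing the human receptor were seeded at 1500 cells/well, incubated overnight at 37 degrees C in 5% CO2, then exposed to library compounds with dopamine controls for 90 minutes at 37 degrees C before luminescent detection.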
PI5P4K alpha inh: inhibitors of human PI5P4K alpha. PI5P4Kalpha enzyme, ADP-Glo luminescence, 60 min; hits give low values. max response, %. hit rate 1.2% among 330,000. AID 652105; active = max response of -50% or lower; inconclusive = between -30% and -50%; inactive = -30% or higher; note: value at the top dose of about 77 µM; % is set by controls: 0 for no effect and ±100 for the full control effect
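Single end-point luminescence (ADP-Glo) quantified ADP from PI5P4Kalpha turnover; ATP 5 microM final, 1 h at RT, 0.1% CHAPS and 0.28 mM EGTA in HEPES pH 7.4.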
PI4K2A block: inhibitors of human PI4K2A. Q9BTU6. purified PI4K2A, ADP-Glo luminescence, 1 h; hits give low values. hit rate 0.13% among 420,000. activity change, negative = inhibition, % at 76.9 µM. AID 1346378; in the data active = activity change below about -50%; inconclusive = mostly about -30% to -49%;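 note: -100% = wells without enzyme as full effect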
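PI4K2A activity was measured by ADP-Glo luminescence: enzyme (4 ug/mL stock) and phosphatidylinositol (1.2 mM stock) in Tris pH 7.5/MgCl2/EGTA/Triton X-100 buffer were reacted with ATP (300 microM stock) for one hour at ambient temperature.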
* = called active by the depositor. An excerpt weighted towards active compounds, which were near 3.3% of everything screened.

Screening CCC(C)NCCCOc1ccc(C)cc1OC (stereo not given) returned DRD3 agonist -8, LDHA inh -15, DRD3 antagonist inconclusive, PI5P4K alpha inh -5 and PI4K2A block -5.
For CN1CCC(C2(O)c3ccccc3CCc3ccccc32)CC1 the results were DRD3 agonist -44, LDHA inh 6, DRD3 antagonist -16, PI5P4K alpha inh -9 and PI4K2A block 5.
For CC1=NN(c2ccc(N)cc2)C(=O)C1 the results were DRD3 agonist -2, LDHA inh 5, DRD3 antagonist inconclusive, PI5P4K alpha inh -23 and PI4K2A block -66*.
Oc1c(Br)cc(Br)cc1C=Nc1ccc2c(c1)OCCO2 was read as DRD3 agonist -12, LDHA inh 2, DRD3 antagonist -64*, PI5P4K alpha inh inconclusive and PI4K2A block -12.
CC(C)(C)n1ncc2c1NC(=O)CC21C(=O)Nc2ccc(Br)cc21 (stereo not given) was read as LDHA inh -3.
For CCCCn1nnnc1SCC(=O)NCc1ccccc1 the results were DRD3 agonist -3, LDHA inh -12, DRD3 antagonist -55*, PI5P4K alpha inh -1 and PI4K2A block 4.
For CCN1CCN(c2sc(S(=O)(=O)CC)nc2S(=O)(=O)c2ccc(Cl)cc2)CC1 the results were DRD3 agonist -4, LDHA inh -8, DRD3 antagonist -105*, PI5P4K alpha inh 6 and PI4K2A block -2.
`O=C(CSc1ccc2c(c1)OCCO2)c1ccc2c(c1)CCC2` gave LDHA inh 9.
COc1ccc(Br)cc1/C=N/NC(=O)CNC(=O)/C=C/c1ccccc1 was read as DRD3 agonist -11, LDHA inh -4, DRD3 antagonist -67*, PI5P4K alpha inh -2 and PI4K2A block -5.
Screening C=C1CC(COc2ccc3c(C)c(Cl)c(=O)oc3c2)(c2ccccc2)OC1=O (stereo not given) returned DRD3 agonist -24, LDHA inh -9, DRD3 antagonist -99*, PI5P4K alpha inh 10 and PI4K2A block 12.
For NC[C@H]1O[C@H](O[C@H]2[C@H](O)[C@@H](O[C@H]3O[C@H](CO)[C@@H](O)[C@H](N)[C@H]3O)[C@H](N)C[C@@H]2N)[C@H](N)[C@@H](O)[C@@H]1O the results were DRD3 agonist 5 and PI4K2A block inactive.
CCCCC(=O)Nc1ccc(-c2cc3cc(F)ccc3[nH]2)cc1 was read as LDHA inh 8.
Screening Cc1cnc(C(=O)Oc2ccc(Cl)c3ccccc23)cn1 returned LDHA inh 16.
For Nc1nc(Cl)nc2c1ncn2[C@H]1C[C@H](O)[C@@H](CO)O1 the results were DRD3 agonist 14, LDHA inh -10, DRD3 antagonist -80*, PI5P4K alpha inh -2 and PI4K2A block 2.
For Cc1cc(O)c2c(c1O)C(=O)[C@]13C(=C2O)C(=O)[C@@H]2[C@@H](O)[C@H]1[C@@H]1[C@H](O)[C@H]3C(=O)C3=C(O)c4c(O)cc(C)c(O)c4C(=O)[C@]312 the results were DRD3 agonist -4, LDHA inh 11, DRD3 antagonist -18, PI5P4K alpha inh -91* and PI4K2A block -64*.
For O=c1cc(CN2CCN(Cc3ccccc3)CC2)c2cc3c(cc2o1)CCC3 the results were DRD3 agonist -39, LDHA inh 0, DRD3 antagonist -62*, PI5P4K alpha inh 0 and PI4K2A block 1.
For COc1ccc(C(=O)Nc2nc(-c3ccc(Br)s3)ns2)cc1 the results were LDHA inh -30*.
`C#CCOCCOCCOCCNc1nc(N2CCN(C(=O)[C@H]([C@@H](C)CC)n3cc(CCCCN)nn3)CC2)nc(N2CCN(C(=O)[C@H](CCCCN)n3cc(CCC(=O)O)nn3)CC2)n1` gave DRD3 agonist -3, LDHA inh 3, DRD3 antagonist 34, PI5P4K alpha inh 0 and PI4K2A block 3.
`CCOC(=O)C(=CNc1ccc2c(c1)c1ccccc1n2CC)C(=O)OCC` gave DRD3 agonist 66*, LDHA inh 2, DRD3 antagonist 134, PI5P4K alpha inh 15 and PI4K2A block 5.
Screening Cc1ccc(C=O)n1-c1ccc(Cl)cc1 returned LDHA inh -2.
Screening NC(=O)/C(=N\OC(=O)c1ccco1)c1nc(-c2ccc(Br)cc2)cs1 returned DRD3 agonist 4, LDHA inh -8, DRD3 antagonist -22, PI5P4K alpha inh -69* and PI4K2A block 15.
Screening CC(C)(C)OC(=O)C(C#N)c1nc2ccccc2nc1Cl (stereo not given) returned LDHA inh -2.
Screening CCC(=O)NC(C)c1cccs1 (stereo not given) returned LDHA inh -4.
`COc1ccc(C(=O)N/N=C(/C)c2ccc3c(c2)Nc2ccccc2S3)cc1OC` gave LDHA inh 4.
Screening COc1ccccc1/C=C/C=N/n1c(COc2ccccc2)n[nH]c1=S returned DRD3 agonist -6, LDHA inh 0, DRD3 antagonist -86*, PI5P4K alpha inh -1 and PI4K2A block 3.
Screening O=C(c1ccc(S(=O)(=O)N2CCOCC2)cc1)N1CCN(c2cccc(Cl)c2)CC1 returned DRD3 agonist 10, LDHA inh 1, DRD3 antagonist -69* and PI4K2A block 9.
For Cc1ccc(C2C(C(=O)c3cccs3)=C(O)C(=O)N2c2nncs2)cc1 (stereo not given) the results were LDHA inh 5.
COC(=O)C1CCN(c2ccc([N+](=O)[O-])cc2)CC1 was read as DRD3 agonist 3, LDHA inh 1, DRD3 antagonist 8, PI5P4K alpha inh 0 and PI4K2A block 1.
For C[C@H](CO)N1C[C@H](C)[C@H](CN(C)Cc2ccncc2)Oc2ncc(C#CC3CC3)cc2C1=O the results were DRD3 agonist 2, LDHA inh 1, DRD3 antagonist -56*, PI5P4K alpha inh -16 and PI4K2A block 3.
`COc1ccccc1N1CCN(C(=O)c2[nH]c(C(F)(F)F)nc2-c2ccccc2)CC1` gave DRD3 agonist -11, LDHA inh -4, DRD3 antagonist inconclusive, PI5P4K alpha inh -2 and PI4K2A block -1.
`C1CCN(CCCNC2C3CC4CC(C3)CC2C4)C1` (stereo not given) gave DRD3 agonist -6, LDHA inh 1, DRD3 antagonist -53*, PI5P4K alpha inh -4 and PI4K2A block 1.
`CSc1nc(N)c2c3c(sc2n1)CN(C)CC3` gave DRD3 agonist 4, LDHA inh -2, DRD3 antagonist -52*, PI5P4K alpha inh -1 and PI4K2A block -4.
Screening CCN(CC)S(=O)(=O)c1ccc(NC(=O)CC(NC(C)=O)c2ccccc2)cc1 (stereo not given) returned DRD3 agonist 2, LDHA inh 4, DRD3 antagonist -78*, PI5P4K alpha inh 2 and PI4K2A block -3.
Screening N#C/C(=C\c1ccc(-c2cccc(Cl)c2)o1)C(=O)Nc1cccc2cccnc12 returned DRD3 agonist 0, LDHA inh 5, DRD3 antagonist -51*, PI5P4K alpha inh -15 and PI4K2A block -4.
`CCOCCCNC(=O)C(c1ccc(C)cc1)N(Cc1cccs1)C(=O)CNC(=O)c1ccccc1` (stereo not given) gave LDHA inh 12.
